The campaign covered roughly 3,400 compounds. About 840 (25%) were called active. Inconclusive results (about 11%) are left out. Not all results are given here. Potency and affinity values are given separately. Values without a mark were called inactive.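 The calls were made as follows: active = fitted half-maximal concentration of signal decrease at or below twice the sample's top tested concentration; inconclusive = flat curve between -70 and -30 percent, or poor fit; inactive = flat within 30 percent, signal rise, or potency above limit.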

This experiment can be described thus: T. gondii growth inhibition with IFN-gamma, dose response, cell-based, ME49Luc, HeLa, luciferase, 72 h (AID 1259418). Conditions: T. gondii ME49Luc in IFN-y HeLa, hits give low values, -100% = high-dose IFN-γ control wells; at 19.5 µM unless noted.
In the case of `CN1C(=O)CCc2cc(NC(=O)C3CCC3)ccc21`, the max activity is 8.04%.

`CN1C(=O)CCc2cc(NC(=O)C3CCCCC3)ccc21`: the max activity is 40.8%.

As for `COc1ccc(-c2nc(Nc3cc(OC)c(OC)c(OC)c3)c3ccccc3n2)cc1`, the max activity was -9.87% [at 0.16 µM]. With `O=C(CCC1N=C2c3ccccc3N=C(SCc3cc(=O)n4cc(Cl)ccc4n3)N2C1=O)NCc1ccc2c(c1)OCO2` (stereo unspecified), the max activity was -18.4% [at 10 µM]. On to `CCCCN(C)C(=O)Cn1c(=O)c(S(=O)(=O)c2ccccc2)cc2cc(C)ccc21`, for which the max activity is -7.02% [at 0.35 µM]. With `COc1ccc(C(=O)N2CCC3(CC2)Nc2ccc(C)c(C)c2-n2cccc23)cc1`, the max activity was 7.01% [at 0.68 µM]. Turning to `Cc1ccc(S(=O)(=O)N2CCC(C(=O)NCCc3csc(-c4ccccc4)n3)CC2)c(C)c1`, the max activity is 19.2% [at 0.35 µM]. With `O=C(NCCc1csc(-c2ccccc2)n1)C1CCN(S(=O)(=O)c2ccccc2F)CC1`, the max activity is 8.96% [at 0.16 µM]. As for `CCS(=O)(=O)N1CCC(C(=O)NCCc2csc(-c3ccccc3)n2)CC1`, the max activity is -17%. In the case of `Cc1ccc(S(=O)(=O)N2CCC(C(=O)NCCc3csc(-c4ccccc4)n3)CC2)cc1C`, the max activity was 12.1% [at 1.35 µM]. Next, `COc1ccc(-c2nc3c(s2)CN(C(=O)Nc2ccccc2C(F)(F)F)CC3)cc1`: 102%; `Cc1nc(Nc2ccc(F)cn2)sc1C(=O)N1CCC(C(N)=O)(N2CCCCC2)CC1`: 6.22%.

As to `COc1ccccc1NC(=O)Nc1ccc(-c2nc(-c3cccc(Br)c3)co2)cc1`, the max activity is 8.23%. In the case of `Cc1ccc2c(c1)cc(S(=O)(=O)c1ccccc1)c(=O)n2CC(=O)NCCC(C)C` it was -4.39% [at 5 µM]. In the case of `COc1ccc(-c2nc(N3CCN(c4cccc(Cl)c4)CC3)c3ccccc3n2)cc1` it was -7.34% [at 10 µM]; in that of `COC(=O)c1ccccc1NC(=O)N1CCN(Cc2nc(-c3cccc(Cl)c3)oc2C)CC1`, 3.54% [at 2.6 µM]; in that of `COc1ccccc1NC(=O)CN1CCC2(CC1)N=C(c1ccc(Cl)cc1)C(=O)N2`, -13.9% [at 1.35 µM]. For `Cc1ccc(C)c(-c2coc(-c3ccc(NC(=O)CC(C)C)cc3)n2)c1`, the max activity is -23% [at 10 µM]. In the case of `COc1ccc(-c2nc(CSc3nc4c(c(=O)[nH]3)CN(Cc3ccccc3)CC4)c(C)o2)cc1`, the max activity is 9.43% [at 1.35 µM].

For the compound `Cn1cnc2c1C(C(=O)O)CN(C(=O)c1ccsc1)C2` (stereo unspecified), the max activity was 44.9%. As to `C=CCN1CCC2(CC1)CC(NCc1ccc(C)s1)c1ccccc1O2` (stereo unspecified), the max activity is -7.33% [at 1.2 µM].

`O=C(CC1Nc2c3ccccc3nc(=S)n2C1=O)NCc1ccc(Cl)cc1` (stereo unspecified): the max activity was 15.8%.

As to `CCCCCNC(=O)CC1Nc2c3ccccc3nc(=S)n2C1=O` (stereo unspecified), the max activity is -10.3% [at 10 µM]. As for `O=C(CCC1Nc2c3ccccc3nc(=S)n2C1=O)NCCN1CCN(c2ccccc2)CC1` (stereo unspecified), the max activity is 19.8% [at 0.16 µM]. In the case of `CCCCNC(=O)CC1Nc2c3ccccc3nc(=S)n2C1=O` (stereo unspecified), the max activity was -20.7% [at 10 µM]. For `O=C(CC1Nc2c3ccccc3nc(=S)n2C1=O)NCc1ccccc1` (stereo unspecified), the max activity is 26.5% [at 2.6 µM].

`O=C(CC1Nc2c3ccccc3nc(=S)n2C1=O)NCc1ccc(F)cc1` (stereo unspecified): the max activity is 15.6% [at 0.16 µM]. Turning to `COc1ccccc1CNC(=O)CC1Nc2c3ccccc3nc(=S)n2C1=O` (stereo unspecified), the max activity is 46.9% [at 0.16 µM]. In the case of `O=C(CCC1Nc2c3ccccc3nc(=S)n2C1=O)NCCN1CCN(c2cccc(Cl)c2)CC1` (stereo unspecified) it was 7.2% [at 5 µM]. For the compound `CCc1nc(OCC(=O)Nc2ccc(Br)cc2)c2ccccc2n1`, the max activity is 33.9% [at 0.68 µM]. For `CCc1onc(C)c1C1CCCN1C(=O)Cn1nc(C(F)(F)F)c2c1CCCC2` (stereo unspecified), the max activity was 9.22% [at 2.6 µM]. In the case of `CN(C)S(=O)(=O)N1C[C@@H]2CN(Cc3ccoc3)CCO[C@H]2C1`, the max activity is 25.4%. Turning to `Cc1cnc(N2Cc3nccn3CC(CN3CCCC3)C2)nc1` (stereo unspecified), the max activity was 46.2%.

Turning to `COc1ccc(-c2nc3c(s2)CN(C(=O)Nc2cc(C)ccc2C)CC3)cc1`, the max activity is 75%. For the compound `COc1ccccc1N(Cc1nc(-c2ccc(OC(C)C)cc2)oc1C)S(=O)(=O)c1ccccc1`, the max activity is -5.99% [at 1.35 µM]. Take `CCOc1ccccc1N(Cc1nc(-c2cccc(C)c2)oc1C)S(=O)(=O)c1ccccc1`: the max activity is 3.42% [at 0.68 µM]. For `COc1ccc(-c2nc(CN(c3ccccc3OC)S(=O)(=O)c3ccccc3)c(C)o2)cc1`, the max activity is 24.5% [at 10 µM]. In the case of `CCOc1ccc(-c2nc(CN(c3ccccc3OC)S(=O)(=O)c3ccc(C)cc3)c(C)o2)cc1` it was 17.2% [at 0.68 µM]. Regarding `CCOc1ccccc1CNc1nc(-c2ccc(OC)cc2)nc2ccccc12`, the max activity was -11.7% [at 0.35 µM]. In the case of `NC(=O)C1(N2CCCCC2)CCN(c2ncc(NC(=O)c3ccccc3)cc2C(=O)O)CC1` it was 14.4% [at 0.16 µM]; in that of `Cc1cccc(N2CCN(c3nc(-c4ccc(Cl)cc4)nc4ccccc34)CC2C)c1` (stereo unspecified), -29% [at 0.35 µM]; in that of `Cc1ccc2c(c1C)-n1cccc1C1(CCN(C(=O)c3cccc(Br)c3)CC1)N2`, -13.6% [at 1.35 µM]. Next, `Cc1nc(OCC(=O)Nc2ccc(Cl)cc2Cl)c2ccccc2n1`: 23% [at 5 µM]; `Cc1ccc(-c2coc(-c3ccc(NC(=O)C(C)C)cc3)n2)c(C)c1`: -33.6% [at 5 µM]. Consider `Cc1ccc(-c2coc(-c3ccc(NC(=O)Nc4ccccc4F)cc3)n2)cc1`, for which the max activity is 86.4% [at 10 µM]. Regarding `Cc1oc(-c2ccccc2)nc1Cn1nnc(-c2nc(-c3ccc(C(F)(F)F)cc3)no2)c1C`, the max activity was 47.1%.

With `CN(C)C(=O)COCC1CN(S(C)(=O)=O)Cc2nnn(C)c21` (stereo unspecified), the max activity is 28%. `Cc1csc(-c2cc(S(=O)(=O)N3CCC(Cc4ccccc4)CC3)c(C)s2)n1`: the max activity was -11.8% [at 0.16 µM]. As to `Cc1ccc(C(=O)Nc2c(C(=O)N3CCN(c4ccccn4)CC3)[nH]c3ccc(C)cc23)cc1`, the max activity is 31.1% [at 0.68 µM].

As for `Cc1ccc2c(c1C)-n1cccc1C1(CCN(C(=O)c3ccccc3C(F)(F)F)CC1)N2`, the max activity is -6.6% [at 5 µM].

For `COc1ccc(OCC(=O)N2CCC3(CC2)Nc2cc(F)ccc2-n2cccc23)cc1`, the max activity is 4.86% [at 10 µM].

As to `COc1cc(OC)cc(C(=O)N2CCC3(CC2)Nc2cc(F)ccc2-n2cccc23)c1`, the max activity was 10.1%. Turning to `COc1ccc2c(c1)NC1(CCN(C(=O)c3cc(OC)c(OC)c(OC)c3)CC1)c1cccn1-2`, the max activity is 9.35% [at 0.35 µM]. Next, `COc1ccc2c(c1)NC1(CCN(C(=O)COc3cccc(C)c3)CC1)c1cccn1-2`: -5.04% [at 0.16 µM]; `COc1ccc(-c2nc(Nc3ccc(F)cc3Cl)c3ccccc3n2)cc1`: 8.01%. For the compound `Cc1oc(-c2ccccc2)nc1Cn1nnc(-c2nc(-c3ccc(Cl)cc3)no2)c1C`, the max activity is 11.1%. As to `N#CCSC1=Nc2ccccc2C2=NC(CC(=O)NC3CCCCC3)C(=O)N12` (stereo unspecified), the max activity is 23.6% [at 10 µM]. Turning to `CC(=O)N1Cc2ncn(CC3CC3)c2C(COCC2CCOCC2)C1` (stereo unspecified), the max activity was 8.65%.

For the compound `COCC1CN(C(=O)c2cc(C)on2)Cc2c1cnn2CC1CC1` (stereo unspecified), the max activity is 27.1%. For the compound `CCOc1ccccc1C(=O)N1CCC2(CC1)Nc1ccc(C)c(C)c1-n1cccc12`, the max activity is -6.2% [at 2.6 µM].

Take `COc1ccccc1N(Cc1nc(-c2ccccc2)oc1C)S(=O)(=O)c1ccccc1`: the max activity is -5.89% [at 0.35 µM]. `COc1ccc(S(=O)(=O)N(Cc2nc(-c3cccc(Cl)c3)oc2C)c2ccccc2OC)cc1`: the max activity was -7.97% [at 5 µM]. In the case of `CCOc1ccc(NC(=O)Nc2ccc(-c3nc(-c4ccc(C)cc4)co3)cc2)cc1` it was 62.7%. As to `N#CCSC1=Nc2ccccc2C2=NC(CCC(=O)NCc3ccc4c(c3)OCO4)C(=O)N12` (stereo unspecified), the max activity is 17.8%. In the case of `CCc1c(C)sc2c1CCN(Cc1nc(-c3cc(C)ccc3C)oc1C)C2c1ccccc1` (stereo unspecified) it was 12.6% [at 5 µM]; in that of `CN1CCN(C(=O)Cc2ccsc2)Cc2cccnc21`, 40%. In the case of `Cc1ccnc(Nc2nc(C)c(C(=O)N3CCC(C(N)=O)(N4CCCCC4)CC3)s2)c1`, the max activity is -7.52% [at 0.35 µM]. For `Clc1ccccc1-c1nc(NCCCc2ccccc2)c2ccccc2n1`, the max activity was -24.4% [at 10 µM].

For the compound `COc1ccc(-c2nc(Nc3ccc(CN4CCCCC4)cc3)c3ccccc3n2)cc1`, the max activity is 10.9% [at 10 µM]. For `COc1ccc(-c2nc(Nc3ccccc3)c3ccccc3n2)cc1`, the max activity was 6.36% [at 10 µM]. Consider `COc1ccc(-c2nc(Nc3ccccc3OC)c3ccccc3n2)cc1`, for which the max activity is 20%.

Regarding `CCN(CCNc1nc(-c2ccccc2Cl)nc2ccccc12)c1cccc(C)c1`, the max activity was 12.3%. Take `CCc1ccc(Nc2nc(-c3ccc(OC)cc3)nc3ccccc23)cc1`: the max activity was -16.2% [at 0.35 µM].

Consider `COc1ccc(-c2nc(Nc3cc(OC)ccc3OC)c3ccccc3n2)cc1`, for which the max activity was -18.7% [at 5 µM]. As for `COc1ccc(Nc2nc(-c3ccc(OC)cc3)nc3ccccc23)cc1`, the max activity is 12.9%.

`Cc1ccccc1CC(=O)N1CCC2(CC1)Nc1cc(F)ccc1-n1cccc12`: the max activity is 10.3% [at 0.68 µM].

The values are drawn from PubChem BioAssay AID1259418 (Broad Institute, 2018).
